From PubChem
Hits are enriched below; roughly 27% of the tested compounds scored in any of these assays.
CYP2C19 inh: human CYP2C19 inhibition. P33261. CYP2C19 Supersomes, luciferin-H EGE luminescence, 30 min. inhibition, % at 5 µM. actives 21% (n = 96,000);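 active = CYP2C19 inhibition above a set limit at 5 µM in the primary screen, cut at about 50% in these data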;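 also: plate controls were negative control wells for no effect and 2.5 mM tranylcypromine positive control for full effect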
Target sequence (P33261 whole entry, looked up): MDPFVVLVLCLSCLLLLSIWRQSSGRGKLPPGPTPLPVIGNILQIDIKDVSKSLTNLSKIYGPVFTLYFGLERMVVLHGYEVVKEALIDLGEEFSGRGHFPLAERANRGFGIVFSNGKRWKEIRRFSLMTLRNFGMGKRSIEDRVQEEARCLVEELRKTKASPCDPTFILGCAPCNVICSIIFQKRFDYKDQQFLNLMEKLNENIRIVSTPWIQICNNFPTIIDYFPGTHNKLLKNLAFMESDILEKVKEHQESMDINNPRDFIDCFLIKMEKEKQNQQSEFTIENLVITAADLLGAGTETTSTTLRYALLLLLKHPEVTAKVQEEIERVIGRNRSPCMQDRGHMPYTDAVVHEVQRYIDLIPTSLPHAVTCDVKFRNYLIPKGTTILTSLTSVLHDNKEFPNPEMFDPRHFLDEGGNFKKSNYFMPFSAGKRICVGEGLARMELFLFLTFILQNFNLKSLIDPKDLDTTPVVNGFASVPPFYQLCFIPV
Cav32 inh: blocks human Cav3.2 T-type calcium channel; O95180; Cav3.2-expressing cells, Fluo-4 calcium fluorescence FDSS; hits give low values; B-score at 10 µM; actives 4% (n = 100,000);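 active = single-dose well whose peak fluorescence ratio is a statistical outlier from its plate by either plate-standardised score or position-corrected B-score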
CYP2C9 inhib: human CYP2C9 inhibition | inhibition, % at 5 µM | CYP2C9 Supersomes, luciferin-H conversion, luminescence | AID 777 | P11712 | actives 20% (n = 96,000);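 active = blocking of liver enzyme CYP2C9 beyond about 50% at 5 µM, limit read from the data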
CYP2C19 activ: cytochrome P450 2C19 (human) activation | P33261 | 96,000 tested, under 10 active | recombinant CYP2C19, luciferin-H EGE luminescence; hits give high values; 0 = fully inhibited enzyme, 1 = untreated enzyme | activation factor at 5 µM;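 active = activation factor of at least 2 at 5 µM in the primary screen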;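 also: 0 = wells with 2.5 mM tranylcypromine and 1 = vehicle-only wells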
CYP2C9 activ: CYP2C9 (human) activation. P11712. recombinant CYP2C9, luciferin-H conversion, luminescence; hits give high values; factor 1 = untreated enzyme, 0 = blocked. activation factor at 5 µM. actives 1.4% (n = 96,000);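 active = activation factor of 2 or more for CYP2C9 at a 5 µM dose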;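 also: 0 = sulfaphenazole-blocked wells and 1 = vehicle-only wells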
* = called active by the depositor; x = not tested or not shown.

SMILES	CYP2C19 inh	Cav32 inh	CYP2C9 inhib	CYP2C19 activ	CYP2C9 activ
CCOC(=O)C1=CSC2=NS(=O)(=O)CCN12	-14	1.3	-5	1.1	1
CC(C)(C)N(Cc1ccccc1)C(=O)CSc1nnc(CNc2ccc(F)cc2)o1	17	-2.4	24	0.8	0.8
CCC(C)Sc1nc2ccccc2n1CC(=O)O (stereo unspecified)	-16	0.31	88*	1.2	0.1
Cc1cccc(OCC(=O)NCc2ccncc2)c1C	74*	x	55*	0.3	0.4
C=CCCN(C(CC(C)C)C(=O)OC)S(=O)(=O)c1cc(Br)ccc1Br (stereo unspecified)	x	-3	x	x	x
Cc1nnc(SCC(=O)N2CCN(S(=O)(=O)c3ccc(Cl)cc3)CC2)[nH]c1=O	3	0.21	12	1	0.9
C=CCn1c(SCc2c(C)noc2C)nc2ccccc2c1=O	95*	0.29	97*	0	0
CCOC(=O)Cc1c(C)nc2c(-c3ccc(OC)cc3)c(C)nn2c1C	18	0.26	40	0.8	0.6
COC(=O)c1[nH]c2cc(OC)ccc2c1NC(=O)CN1CCN(c2cccc(C)c2)C(C)C1 (stereo unspecified)	14	-2.8	31	0.9	0.7
CC(=O)Nc1ccc(NC(=O)Cn2cc3c(n2)CCC(C)C3)cc1 (stereo unspecified)	x	0.57	x	x	x
COC(=O)C[C@H]1c2cc(C(F)(F)F)ccc2S(=O)(=O)N1C(C)(C)C	x	-1.3	x	x	x
O=C(CNC(=O)Cc1ccccc1)NCC(=O)OCC(=O)c1cccc2ccccc12	22	0.05	-257	0.8	3.6*
CCN(CC)S(=O)(=O)c1cccc(-c2nnc(SCC(=O)NCCC3=CCCCC3)n2N)c1	18	-1.7	38	0.8	0.6
Cc1ccc(C(=O)COC(=O)c2cc(Cl)nc3ccccc23)cc1	65*	0.51	-53	0.3	1.5
CC(C)Cn1c(SCC(=O)NC(=O)NC2CCCC2)nc2ccccc21	42	-2.3	43	0.6	0.6
COC(=O)c1cc(NC2c3ncccc3C(=O)N2Cc2ccccc2)cc(C(=O)OC)c1 (stereo unspecified)	96*	0.0076	67*	0	0.3
CCNC(=O)n1nccc1C(C)Oc1ccc(Cl)cc1 (stereo unspecified)	88*	-1.2	71*	0.1	0.3
COc1ccc(NC(=O)NC2(C(=O)N3CCCCCC3)CCCCC2)cc1	29	-0.35	60*	0.7	0.4
Nc1nonc1-c1noc(N2CCOCC2)n1	x	-0.025	x	x	x
COc1cccc(CNc2ccc3c(c2)ncn3C(C)C)c1OC	86*	-0.055	64*	0.1	0.4
O=C(CCC1COc2ccccc2O1)Nc1ncccc1O (stereo unspecified)	64*	x	14	0.4	0.9
O=C(Nc1ccc(Cl)cc1)NC1CCCCC1Cc1ccco1 (stereo unspecified)	10	-3.6	59*	0.9	0.4
CC(C)N1C(=O)CCC1C(=O)NCCc1ccccc1 (stereo unspecified)	7	-0.99	18	0.9	0.8
CC1(C)CC(=O)C=C(Nc2cccc(O)c2)C1	3	-0.015	8	1	0.9
O=C(COC(=O)c1ccccc1S(=O)(=O)N1CCCCC1)NCC(F)(F)F	32	1.2	70*	0.7	0.3
SMILES	CYP2C19 inh	Cav32 inh	CYP2C9 inhib	CYP2C19 activ	CYP2C9 activ
Cn1c(SCC(=O)N2CCCc3ccccc32)nc2cccnc21	x	1.1	x	x	x
O=C(C1CC1)N1CCc2cc(Br)cc(S(=O)(=O)NCc3ccccn3)c21	-6	1.9	1	1.1	1
O=C(C1CC(c2ccccc2O)=NO1)N1CCCCC1 (stereo unspecified)	70*	0.026	47	0.3	0.5
CC(NC(=O)c1cccs1)C(c1cccs1)N1CCOCC1 (stereo unspecified)	x	-0.96	x	x	x
CC1(C)Cc2ccccc2-c2nnc(SCC(=O)N3CCc4ccccc43)n21	41	0.069	53*	0.6	0.5
CSc1nsc(SC)c1C(=O)NCCNS(=O)(=O)c1ccc(C)cc1	19	0.8	45	0.8	0.5
Cc1c(C(=O)NCc2cccnc2)oc2ccc(S(=O)(=O)N3CCCCCC3)cc12	21	-0.68	51*	0.8	0.5
CC(C)N1C(=O)C2C(C(=O)NCc3ccccc3)C3C=CC2(O3)C1C(=O)NC(C)(C)C (stereo unspecified)	2	-0.008	6	1	0.9
COc1cc(C2C(C#N)=C(N)Oc3cc(C)n(CC4CCCO4)c(=O)c32)cc2c1OCO2 (stereo unspecified)	-1	0.51	-1	1	1
CCCCn1c(SCC(=O)NCc2cccs2)nc2c1c(=O)n(C)c(=O)n2C	13	0.81	20	0.9	0.8
CCN(CC)CCNc1nc(-c2ccco2)c2c(c1C#N)CC(C)(C)OC2	13	0.4	14	0.9	0.9
COc1ccccc1N=c1oc2c(OC)cccc2cc1C(=O)NCc1ccco1	66*	-3.5	62*	0.3	0.4
Cc1occc1C(=O)Nc1ccc2c(c1)OCCO2	81*	-0.3	47	0.2	0.5
CC(=O)N1CCc2cc(S(=O)(=O)NCCC(=O)NCCc3ccc(C)cc3)ccc21	6	1.1	59*	0.9	0.4
Cn1cc(CN2CCc3ccccc3C2)c2ccccc21	96*	-0.43	-40	0	1.4
O=C1c2ccccc2C(Nc2ccc3c(c2)OCO3)N1Cc1ccco1 (stereo unspecified)	x	-2.5	x	x	x
CCOC(=O)[C@@H]1[C@H]2COc3ccccc3[C@@H]2N2C(=O)N(c3ccc(OC)cc3)C(=O)[C@]12C	x	1.1	x	x	x
COc1ccc(C)cc1-n1nnnc1SCc1cn2ccsc2n1	87*	-0.79	40	0.1	0.6
CC(C)(C)C(=O)NCCc1nc(-c2ccccc2)no1	x	0.44	x	x	x
CCOC(=O)C(C(=O)Nc1ccccc1C)C1CCCCC1 (stereo unspecified)	35	-0.55	24	0.6	0.8
O=[N+]([O-])c1cc(-c2cnc3ccccc3n2)ccc1Oc1ccc(F)cc1	12	0.32	32	0.9	0.7
Cc1ccc(Cl)cc1N(CC(=O)N1CCCCCC1)S(C)(=O)=O	27	-0.86	-2	0.7	1
Cc1ccc2[nH]c(=O)c(C(c3nnnn3C3CCCC3)N3CCCc4ccccc43)cc2c1 (stereo unspecified)	x	2.6	x	x	x
CCCS(=O)(=O)N1CCN(C(=O)c2cccc(OC)c2)CC1	78*	0.039	11	0.2	0.9
